Common to all, as to assay: DAPPL (digital affinity profiling via proximity ligation, sequencing); 10 mM Tris-HCl pH 7.5, 50 mM NaCl, 1 mM DTT, 4% glycerol, room temperature, 30 min; GST-TFs on glutathione beads, 16-mer random dsDNA library, 0.1% formaldehyde crosslink after washing; high values mean tight binding
For one assay, the target named is T1, FLI1 (Homo sapiens, UniProt Q01543 1-452).
T1 sequence: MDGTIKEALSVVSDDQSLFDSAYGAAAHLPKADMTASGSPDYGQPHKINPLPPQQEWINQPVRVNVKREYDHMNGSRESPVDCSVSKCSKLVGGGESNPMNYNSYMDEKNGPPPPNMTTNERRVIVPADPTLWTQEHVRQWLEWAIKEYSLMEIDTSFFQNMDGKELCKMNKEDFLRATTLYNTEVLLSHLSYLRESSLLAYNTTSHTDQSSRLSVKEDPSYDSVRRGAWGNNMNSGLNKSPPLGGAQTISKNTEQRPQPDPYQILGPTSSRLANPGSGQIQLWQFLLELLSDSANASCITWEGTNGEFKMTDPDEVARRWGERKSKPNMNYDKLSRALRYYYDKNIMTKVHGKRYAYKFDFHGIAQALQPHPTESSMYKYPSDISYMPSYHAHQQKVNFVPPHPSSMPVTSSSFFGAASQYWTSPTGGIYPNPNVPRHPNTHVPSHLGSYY
The note with it: protein: recombinant; tags: N-terminal GST; dsDNA, one strand shown. In short, it runs like this:
(§1)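 In yeast, human transcription factors were expressed with a GST fusion, then pulled down on glutathione beads and given DNA barcodes. Pooled with a tag-only sample, they were exposed to 200 nmole of a 16-mer random double-stranded DNA library (Tris/NaCl/DTT/glycerol buffer, room temperature, 30 min), washed, crosslinked with 0.1% formaldehyde, proximity-ligated using BsaI/T4 ligase for 1 h at 37 °C, PCR-amplified and read on an Illumina NextSeq500. Each hexamer's frequency of reads for a factor, divided by the matching frequency for the tag-only sample, gives the binding signal.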

For the next assay, the target named is T2, ELK1 (Homo sapiens, UniProt P19419 1-428).
T2 sequence: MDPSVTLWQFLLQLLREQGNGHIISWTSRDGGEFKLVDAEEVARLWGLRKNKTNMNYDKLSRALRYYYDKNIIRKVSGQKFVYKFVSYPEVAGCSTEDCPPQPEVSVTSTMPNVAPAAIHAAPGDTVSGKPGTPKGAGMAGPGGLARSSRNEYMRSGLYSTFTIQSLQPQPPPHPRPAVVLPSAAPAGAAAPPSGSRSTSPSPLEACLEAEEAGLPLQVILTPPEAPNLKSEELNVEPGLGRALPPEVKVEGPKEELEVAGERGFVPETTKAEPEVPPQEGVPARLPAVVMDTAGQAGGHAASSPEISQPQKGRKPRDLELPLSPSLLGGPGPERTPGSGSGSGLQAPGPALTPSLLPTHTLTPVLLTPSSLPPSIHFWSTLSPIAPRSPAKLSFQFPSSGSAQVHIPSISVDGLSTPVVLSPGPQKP
The note with it: protein: recombinant; tags: N-terminal GST; dsDNA, one strand shown. In short, it runs like this: as §1

A further assay addresses T3, GABPA (Homo sapiens, UniProt Q06546 1-454).
T3 sequence: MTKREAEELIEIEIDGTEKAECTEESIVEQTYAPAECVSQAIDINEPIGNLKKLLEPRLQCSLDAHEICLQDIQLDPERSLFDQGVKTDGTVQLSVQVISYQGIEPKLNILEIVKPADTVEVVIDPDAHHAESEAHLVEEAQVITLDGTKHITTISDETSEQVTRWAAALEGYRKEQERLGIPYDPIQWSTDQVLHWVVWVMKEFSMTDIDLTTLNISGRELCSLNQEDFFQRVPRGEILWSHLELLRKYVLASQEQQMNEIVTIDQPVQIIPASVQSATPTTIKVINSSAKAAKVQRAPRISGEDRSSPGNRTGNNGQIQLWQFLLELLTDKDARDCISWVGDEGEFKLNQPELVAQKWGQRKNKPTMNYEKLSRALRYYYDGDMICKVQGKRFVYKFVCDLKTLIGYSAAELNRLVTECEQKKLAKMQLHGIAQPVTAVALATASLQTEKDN
The note with it: protein: recombinant; tags: N-terminal GST; dsDNA, one strand shown. In short, it runs like this:
as §1

Another assay addresses T4, ERG (Homo sapiens, UniProt P11308 1-479).
T4 sequence: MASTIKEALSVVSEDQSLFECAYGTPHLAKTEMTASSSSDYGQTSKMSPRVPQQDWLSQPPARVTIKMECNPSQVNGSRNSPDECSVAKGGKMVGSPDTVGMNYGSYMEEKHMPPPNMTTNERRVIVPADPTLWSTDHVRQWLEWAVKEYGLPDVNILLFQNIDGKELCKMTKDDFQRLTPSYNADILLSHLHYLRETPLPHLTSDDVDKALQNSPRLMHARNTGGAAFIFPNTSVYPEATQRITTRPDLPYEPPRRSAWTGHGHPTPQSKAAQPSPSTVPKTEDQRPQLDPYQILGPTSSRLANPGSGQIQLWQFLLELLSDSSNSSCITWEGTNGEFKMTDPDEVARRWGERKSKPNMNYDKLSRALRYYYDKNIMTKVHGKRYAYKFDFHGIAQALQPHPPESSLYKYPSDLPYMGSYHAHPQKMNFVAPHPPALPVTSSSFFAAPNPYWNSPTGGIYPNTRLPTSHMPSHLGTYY
The note with it: protein: recombinant; tags: N-terminal GST; dsDNA, one strand shown. In short, it runs like this: as §1

The target of the next assay is ELF1 (Homo sapiens, UniProt P32519 1-619). The note with it: protein: recombinant; tags: N-terminal GST; dsDNA, one strand shown. In short, it runs like this: as §1
Another assay has as its target T5, EHF (Homo sapiens, UniProt Q9NZC4 1-300).
T5 sequence: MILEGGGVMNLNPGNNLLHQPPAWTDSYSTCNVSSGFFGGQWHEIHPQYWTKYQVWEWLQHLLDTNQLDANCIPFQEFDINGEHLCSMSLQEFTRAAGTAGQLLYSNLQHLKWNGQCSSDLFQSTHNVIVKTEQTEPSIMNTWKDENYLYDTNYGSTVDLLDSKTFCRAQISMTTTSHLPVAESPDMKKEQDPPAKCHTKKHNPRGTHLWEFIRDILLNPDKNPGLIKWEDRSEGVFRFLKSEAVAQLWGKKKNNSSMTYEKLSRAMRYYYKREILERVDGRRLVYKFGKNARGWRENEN
The note with it: protein: recombinant; tags: N-terminal GST; dsDNA, one strand shown. In short, it runs like this:
as §1

The target in the next assay is SPI1 (Homo sapiens, UniProt P17947 1-270). The note with it: protein: recombinant; tags: N-terminal GST; dsDNA, one strand shown. In short, it runs like this: as §1
The target of another assay is SPIB (Homo sapiens, UniProt Q01892 1-262). The note with it: protein: recombinant; tags: N-terminal GST; dsDNA, one strand shown. In short, it runs like this: as §1
The target of the next assay is T6, ELK3 (Homo sapiens, UniProt P41970 1-407).
T6 sequence: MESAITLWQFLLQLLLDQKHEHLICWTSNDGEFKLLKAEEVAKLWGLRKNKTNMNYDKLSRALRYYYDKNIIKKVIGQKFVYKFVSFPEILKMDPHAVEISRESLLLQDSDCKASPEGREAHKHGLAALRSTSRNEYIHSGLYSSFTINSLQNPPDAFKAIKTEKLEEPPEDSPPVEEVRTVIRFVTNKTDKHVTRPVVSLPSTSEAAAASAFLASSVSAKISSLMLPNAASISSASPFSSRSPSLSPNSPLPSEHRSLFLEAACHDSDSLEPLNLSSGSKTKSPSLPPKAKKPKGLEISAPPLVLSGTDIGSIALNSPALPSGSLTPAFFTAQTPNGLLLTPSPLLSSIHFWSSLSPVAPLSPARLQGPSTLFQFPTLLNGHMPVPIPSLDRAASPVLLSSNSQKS
The note with it: protein: recombinant; tags: N-terminal GST; dsDNA, one strand shown. In short, it runs like this:
as §1

The next assay has as its target T7, FEV (Homo sapiens, UniProt Q99581 1-238).
T7 sequence: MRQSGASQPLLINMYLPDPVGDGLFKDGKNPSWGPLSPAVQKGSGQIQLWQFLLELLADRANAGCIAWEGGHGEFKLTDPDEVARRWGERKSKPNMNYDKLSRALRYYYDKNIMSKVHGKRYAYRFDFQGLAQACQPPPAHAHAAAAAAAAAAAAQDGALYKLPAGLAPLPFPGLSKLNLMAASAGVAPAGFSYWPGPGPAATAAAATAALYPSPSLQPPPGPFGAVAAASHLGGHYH
The note with it: protein: recombinant; tags: N-terminal GST; dsDNA, one strand shown. In short, it runs like this: as §1

A further assay addresses ETV5 (Homo sapiens, UniProt P41161 1-510). The note with it: protein: recombinant; tags: N-terminal GST; dsDNA, one strand shown. In short, it runs like this:
as §1

Another assay has as its target HSF1 (Homo sapiens, UniProt Q00613 1-529). The note with it: protein: recombinant; tags: N-terminal GST; chain copies: 3; dsDNA, one strand shown. In short, it runs like this:
as §1

The next assay addresses T8, SPIC (Homo sapiens, UniProt Q8N5J4 1-248).
T8 sequence: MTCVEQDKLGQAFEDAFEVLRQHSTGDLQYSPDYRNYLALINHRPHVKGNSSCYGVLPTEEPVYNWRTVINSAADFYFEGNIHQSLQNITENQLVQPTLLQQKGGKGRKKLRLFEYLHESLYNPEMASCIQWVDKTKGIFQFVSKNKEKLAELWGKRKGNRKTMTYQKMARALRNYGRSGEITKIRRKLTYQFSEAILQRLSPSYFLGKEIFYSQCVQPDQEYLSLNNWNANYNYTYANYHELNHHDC
The note with it: protein: recombinant; tags: N-terminal GST; dsDNA, one strand shown. In short, it runs like this:
as §1

The target in the next assay is ELF4 (Homo sapiens, UniProt Q99607 1-663). The note with it: protein: recombinant; tags: N-terminal GST; dsDNA, one strand shown. In short, it runs like this: as §1
A further assay deals with T9, ELK4 (Homo sapiens, UniProt P28324-2 1-405).
T9 sequence: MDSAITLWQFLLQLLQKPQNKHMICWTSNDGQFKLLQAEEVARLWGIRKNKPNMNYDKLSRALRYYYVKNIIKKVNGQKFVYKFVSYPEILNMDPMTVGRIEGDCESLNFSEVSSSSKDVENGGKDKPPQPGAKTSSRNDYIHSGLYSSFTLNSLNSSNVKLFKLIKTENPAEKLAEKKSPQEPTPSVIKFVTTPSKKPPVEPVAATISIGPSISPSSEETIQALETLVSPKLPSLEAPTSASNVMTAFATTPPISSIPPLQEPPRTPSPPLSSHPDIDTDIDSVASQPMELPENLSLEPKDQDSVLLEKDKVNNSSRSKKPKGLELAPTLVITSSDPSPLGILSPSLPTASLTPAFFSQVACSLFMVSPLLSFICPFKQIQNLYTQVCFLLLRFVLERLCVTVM
The note with it: protein: recombinant; tags: N-terminal GST; dsDNA, one strand shown. In short, it runs like this: as §1

For the next assay, the target named is T10, ETV2 (Homo sapiens, UniProt O00321 1-342).
T10 sequence: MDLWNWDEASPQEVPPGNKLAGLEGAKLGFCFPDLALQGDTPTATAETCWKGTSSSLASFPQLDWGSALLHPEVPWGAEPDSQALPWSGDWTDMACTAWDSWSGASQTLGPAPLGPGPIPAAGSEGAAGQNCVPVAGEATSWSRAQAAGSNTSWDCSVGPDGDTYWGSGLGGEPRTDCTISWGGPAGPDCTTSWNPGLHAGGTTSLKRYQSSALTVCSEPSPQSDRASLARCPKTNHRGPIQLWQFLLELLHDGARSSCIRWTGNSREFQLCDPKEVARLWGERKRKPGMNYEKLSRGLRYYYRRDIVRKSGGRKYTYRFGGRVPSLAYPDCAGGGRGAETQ
The note with it: protein: recombinant; tags: N-terminal GST; dsDNA, one strand shown. In short, it runs like this: as §1

For the next assay, the target named is T11, ELF3 (Homo sapiens, UniProt P78545 1-371).
T11 sequence: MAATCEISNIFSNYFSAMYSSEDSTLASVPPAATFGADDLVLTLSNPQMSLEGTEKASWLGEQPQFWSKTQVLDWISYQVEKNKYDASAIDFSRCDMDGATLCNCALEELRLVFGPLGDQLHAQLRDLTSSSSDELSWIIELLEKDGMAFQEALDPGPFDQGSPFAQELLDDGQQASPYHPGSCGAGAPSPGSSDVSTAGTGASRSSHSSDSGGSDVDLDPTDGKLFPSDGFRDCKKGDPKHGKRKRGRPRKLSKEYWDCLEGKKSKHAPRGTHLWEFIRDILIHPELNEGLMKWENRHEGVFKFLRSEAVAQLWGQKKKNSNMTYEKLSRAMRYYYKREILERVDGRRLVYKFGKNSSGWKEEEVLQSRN
The note with it: protein: recombinant; tags: N-terminal GST; dsDNA, one strand shown. In short, it runs like this: as §1

The next assay has as its target CRX (Homo sapiens, UniProt O43186 1-299). The note with it: protein: recombinant; tags: N-terminal GST; dsDNA, one strand shown. In short, it runs like this: as §1
The target of another assay is ETV1 (Homo sapiens, UniProt P50549 1-477). The note with it: protein: recombinant; tags: N-terminal GST; dsDNA, one strand shown. In short, it runs like this: as §1
ETV1, sequence (P50549 whole entry): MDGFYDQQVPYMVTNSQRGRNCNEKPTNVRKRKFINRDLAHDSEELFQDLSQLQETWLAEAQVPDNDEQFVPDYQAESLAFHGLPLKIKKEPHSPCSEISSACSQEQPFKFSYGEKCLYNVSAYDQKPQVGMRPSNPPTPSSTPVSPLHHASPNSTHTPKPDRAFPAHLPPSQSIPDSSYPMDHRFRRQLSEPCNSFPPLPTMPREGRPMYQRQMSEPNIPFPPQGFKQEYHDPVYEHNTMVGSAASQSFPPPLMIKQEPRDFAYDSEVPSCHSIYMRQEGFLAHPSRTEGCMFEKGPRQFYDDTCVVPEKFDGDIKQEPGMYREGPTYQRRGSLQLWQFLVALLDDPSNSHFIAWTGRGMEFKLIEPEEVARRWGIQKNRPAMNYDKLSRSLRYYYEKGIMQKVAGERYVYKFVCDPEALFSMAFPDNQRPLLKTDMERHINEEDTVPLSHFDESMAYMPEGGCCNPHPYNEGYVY

ELF4, sequence (Q99607 whole entry): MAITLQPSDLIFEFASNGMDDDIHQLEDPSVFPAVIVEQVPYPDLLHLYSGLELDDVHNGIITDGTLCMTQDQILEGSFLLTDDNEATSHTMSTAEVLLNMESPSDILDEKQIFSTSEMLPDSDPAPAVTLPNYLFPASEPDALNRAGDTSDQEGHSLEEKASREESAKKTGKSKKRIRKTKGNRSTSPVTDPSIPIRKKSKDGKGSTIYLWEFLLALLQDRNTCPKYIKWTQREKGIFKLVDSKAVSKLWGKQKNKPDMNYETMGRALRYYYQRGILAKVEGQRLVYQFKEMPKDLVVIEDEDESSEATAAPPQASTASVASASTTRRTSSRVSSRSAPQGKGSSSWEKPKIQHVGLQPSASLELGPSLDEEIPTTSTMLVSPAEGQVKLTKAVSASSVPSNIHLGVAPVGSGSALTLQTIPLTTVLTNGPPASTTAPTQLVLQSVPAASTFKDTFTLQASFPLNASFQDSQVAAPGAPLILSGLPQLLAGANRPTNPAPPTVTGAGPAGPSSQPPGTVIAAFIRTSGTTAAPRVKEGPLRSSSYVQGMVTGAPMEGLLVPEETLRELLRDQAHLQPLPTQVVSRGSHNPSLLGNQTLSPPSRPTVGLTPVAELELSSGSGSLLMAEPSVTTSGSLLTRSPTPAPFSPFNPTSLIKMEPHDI
HSF1, sequence (Q00613 whole entry): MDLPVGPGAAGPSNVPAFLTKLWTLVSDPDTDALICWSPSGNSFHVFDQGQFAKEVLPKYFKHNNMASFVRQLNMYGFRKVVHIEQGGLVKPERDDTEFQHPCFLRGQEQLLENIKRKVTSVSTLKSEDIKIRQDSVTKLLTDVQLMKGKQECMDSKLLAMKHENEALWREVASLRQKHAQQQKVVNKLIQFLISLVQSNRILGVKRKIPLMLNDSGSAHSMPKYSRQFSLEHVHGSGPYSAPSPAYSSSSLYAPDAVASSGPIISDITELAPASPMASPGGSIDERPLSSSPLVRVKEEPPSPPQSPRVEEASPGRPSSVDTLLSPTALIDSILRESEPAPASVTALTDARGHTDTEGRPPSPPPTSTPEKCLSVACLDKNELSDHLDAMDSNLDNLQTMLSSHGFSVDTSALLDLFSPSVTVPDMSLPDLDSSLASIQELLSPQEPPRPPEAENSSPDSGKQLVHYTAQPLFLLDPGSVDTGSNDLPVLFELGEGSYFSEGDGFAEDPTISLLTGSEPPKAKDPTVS
CRX, sequence (O43186 whole entry): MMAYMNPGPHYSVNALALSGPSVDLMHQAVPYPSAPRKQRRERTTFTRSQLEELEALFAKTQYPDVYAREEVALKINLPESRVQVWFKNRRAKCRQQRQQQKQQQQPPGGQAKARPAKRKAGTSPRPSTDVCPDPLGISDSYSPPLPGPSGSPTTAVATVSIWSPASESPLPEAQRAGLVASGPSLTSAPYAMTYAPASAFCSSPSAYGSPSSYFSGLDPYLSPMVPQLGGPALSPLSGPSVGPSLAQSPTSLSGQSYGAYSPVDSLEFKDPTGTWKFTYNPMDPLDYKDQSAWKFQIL
ELF1, sequence (P32519 whole entry): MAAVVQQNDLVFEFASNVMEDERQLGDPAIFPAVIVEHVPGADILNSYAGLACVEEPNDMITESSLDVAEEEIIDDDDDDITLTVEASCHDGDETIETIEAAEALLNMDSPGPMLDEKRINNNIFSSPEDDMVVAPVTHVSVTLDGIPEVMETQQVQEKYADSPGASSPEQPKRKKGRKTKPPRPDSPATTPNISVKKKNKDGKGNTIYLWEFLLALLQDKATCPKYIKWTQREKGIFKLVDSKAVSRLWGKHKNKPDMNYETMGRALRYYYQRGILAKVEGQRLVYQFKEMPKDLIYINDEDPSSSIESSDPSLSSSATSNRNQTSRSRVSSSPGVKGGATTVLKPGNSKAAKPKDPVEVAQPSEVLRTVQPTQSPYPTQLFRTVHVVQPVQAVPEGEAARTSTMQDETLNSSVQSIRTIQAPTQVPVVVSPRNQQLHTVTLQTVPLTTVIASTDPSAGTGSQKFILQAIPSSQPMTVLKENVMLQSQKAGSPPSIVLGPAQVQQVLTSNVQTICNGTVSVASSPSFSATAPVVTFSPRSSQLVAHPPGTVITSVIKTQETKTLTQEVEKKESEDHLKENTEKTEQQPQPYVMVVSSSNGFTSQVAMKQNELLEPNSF
ETV5, sequence (P41161 whole entry): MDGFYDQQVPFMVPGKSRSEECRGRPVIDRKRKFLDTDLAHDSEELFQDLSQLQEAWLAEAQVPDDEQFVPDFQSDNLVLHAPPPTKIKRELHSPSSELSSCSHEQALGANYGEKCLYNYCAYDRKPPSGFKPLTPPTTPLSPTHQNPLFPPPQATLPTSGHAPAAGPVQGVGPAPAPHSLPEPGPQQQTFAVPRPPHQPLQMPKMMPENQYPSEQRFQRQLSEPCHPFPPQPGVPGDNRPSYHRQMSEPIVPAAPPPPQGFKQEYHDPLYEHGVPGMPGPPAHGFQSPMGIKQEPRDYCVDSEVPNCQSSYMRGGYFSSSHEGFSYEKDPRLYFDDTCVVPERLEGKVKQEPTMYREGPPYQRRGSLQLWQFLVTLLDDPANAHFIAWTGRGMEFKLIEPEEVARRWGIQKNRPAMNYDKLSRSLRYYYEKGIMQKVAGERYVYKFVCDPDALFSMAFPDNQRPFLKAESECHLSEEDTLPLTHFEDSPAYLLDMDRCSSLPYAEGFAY
SPIB, sequence (Q01892 whole entry): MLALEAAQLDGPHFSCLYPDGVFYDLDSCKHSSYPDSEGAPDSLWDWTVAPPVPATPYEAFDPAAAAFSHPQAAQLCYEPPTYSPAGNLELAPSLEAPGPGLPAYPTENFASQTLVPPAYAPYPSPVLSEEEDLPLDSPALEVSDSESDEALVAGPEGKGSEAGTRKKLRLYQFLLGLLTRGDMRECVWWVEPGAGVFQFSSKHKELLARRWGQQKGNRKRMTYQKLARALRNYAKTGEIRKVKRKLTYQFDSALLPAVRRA

Regarding TGCCTT, the binding signal with FLI1 was 1.29 fold enrichment (6-mer frequency, TF over GST control); with ELK1 it was 1.38 fold enrichment (6-mer frequency, TF over GST control); with GABPA it was 1.54 fold enrichment (6-mer frequency, TF over GST control); with ERG, 1.35 fold enrichment (6-mer frequency, TF over GST control); in the assay with ELF1, 1.33 fold enrichment (6-mer frequency, TF over GST control); with EHF, 1.3 fold enrichment (6-mer frequency, TF over GST control). Besides, the binding signal in the assay with SPI1 is 1.44 fold enrichment (6-mer frequency, TF over GST control); with SPIB it was 1.35 fold enrichment (6-mer frequency, TF over GST control); with ELK3, 1.24 fold enrichment (6-mer frequency, TF over GST control); with FEV, 1.3 fold enrichment (6-mer frequency, TF over GST control); with ETV5 it was 1.36 fold enrichment (6-mer frequency, TF over GST control); with HSF1 it was 1.27 fold enrichment (6-mer frequency, TF over GST control). Moreover, the binding signal with SPIC is 1.55 fold enrichment (6-mer frequency, TF over GST control); in the assay with ELF4, 1.27 fold enrichment (6-mer frequency, TF over GST control); with ELK4, 1.43 fold enrichment (6-mer frequency, TF over GST control); with ETV2, 1.2 fold enrichment (6-mer frequency, TF over GST control); with ELF3 it was 1.45 fold enrichment (6-mer frequency, TF over GST control); in the assay with CRX, 1.33 fold enrichment (6-mer frequency, TF over GST control). The binding signal in the assay with ETV1 was 1.34 fold enrichment (6-mer frequency, TF over GST control).

The record behind these values is paper PMC7862700, “An all-to-all approach to the identification of sequence-specific readers for epigenetic DNA modifications on cytosine”.
